From the supplement of paper PMC7156485
± gives the standard deviation of the averaged measurements.

Test system: HCC1569
Assay: cell number relative to DMSO (% of DMSO); higher = more cells (less growth inhibition / toxicity)
Conditions: concentration: 10 µM; 24 h
In short: (§1)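 Treatment: HCC1569 and TDF cells, 800 per well in 384-well plates with RPMI and 10% FBS, were given compounds at 10 µM for 24 h at 37 °C, in triplicate. Readout: after 3.7% formaldehyde fixation, cells were stained with a rabbit anti-H1.0 antibody, an AlexaFluor 647 secondary and DAPI. Reported values are H1.0 nuclear intensity or cell number as percent of the plate control, taken as the median of replicates, with positional smoothing for HCC1569.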
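Note: TDF denotes transformed human dermal fibroblasts of mesenchymal origin.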

Structure (SMILES)	cell number
CC(C)N(CCC(C(N)=O)(c1ccccc1)c1ccccn1)C(C)C (stereo not drawn) [Disopyramide]	99.8
CC1OC(=O)C2CC3CCCCC3C(C=CC3CCCC(C)N3C)C12 (stereo not drawn) [Himbacine]	103
COc1ccc2c(c[n+](C)c3c4cc5c(cc4ccc23)OCO5)c1OC.[Cl-] [Chelerythrine Chloride]	90.9
COc1ccc2c(c1O)-c1cccc3c1C(C2)N(C)CC3.Cl (stereo not drawn) [R(-)-Apocodeine hydrochloride]	103
NC(=NN=Cc1ccc(-c2cccc([N+](=O)[O-])c2)o1)N[N+](=O)[O-] [ERK Inhibitor III]	102
CCCCCC=CCC=CCC=CCC=CCCCC(=O)NCCO [Anandamide (20:4, n-6)]	103

Test system: TDF
Assay: as above
Conditions: concentration: 10 µM; 24 h
In short: as §1

Structure (SMILES)	cell number
CCN1CC2(COC)CCC(O)C34C5CC6C(OC)CC(O)(C(CC23)C14)C5C6OC(C)=O (stereo not drawn) [Condelphine]	105
COc1cc2c(c(OC)c1OC)-c1ccc(SC)c(=O)cc1C(NC(C)=O)CC2 (stereo not drawn) [Thiocolchicine]	10.7
Br.CN1C2CC(OC(=O)C(CO)c3ccccc3)CC1C1OC12 (single isomer, unassigned; (-)) [(-)-Scopolamine hydrobromide]	104
C[N+](C)(C)CC(=O)O.[Cl-] [Betaine hydrochloride]	113
COc1cc2c(c(OC)c1OC)-c1ccc(OC)c(=O)cc1C(NC(C)=O)CC2 (stereo not drawn) [Colchicine]	9.12 ± 1.6
Cl.c1ccc(C2CC2)c(OCC2=NCCN2)c1 [Cirazoline hydrochloride]	109
Cl.O=C1CCC2(O)C3Cc4ccc(O)c5c4C2(CCN3CC2CC2)C1O5 (stereo not drawn) [Naltrexone.HCl]	100
CCC(C)CC(C)N (stereo not drawn) [1,3-dimethylpentylamine]	106
CCN(CCCl)Cc1ccccc1Br.Cl [DSP-4 hydrochloride]	103
COc1cc(C2c3cc4c(cc3C(O)C3COC(=O)C23)OCO4)cc(OC)c1O (stereo not drawn) [4'-Demethylpipodophyllotoxin]	12.7
CCCCCCCCCCCCCCCCOCC(COP(=O)([O-])OCC[N+](C)(C)C)OC(C)=O (stereo not drawn)	98.3
C=CCN1CCC23c4c5ccc(O)c4OC2C(=NN=C2CCC4(O)C6Cc7ccc(O)c8c7C4(CCN6CC=C)C2O8)CCC3(O)C1C5.Cl.Cl (stereo not drawn) [Naloxonazine dihydrochloride]	62.9
CC1OC(=O)C2CC3CCCCC3C(C=CC3CCCC(C)N3C)C12 (single isomer, unassigned; (+)) [(+)-Himbacine]	112
CCCN1CCCC2Cc3[nH]ncc3CC21.Cl (single isomer, unassigned; (-)) [(-)-Quinpirole hydrochloride]	101
CC1=CC(=O)c2c(O)cccc2C1=O [Plumbagin]	46.8
COC(=O)C1(O)CC2OC1(C)n1c3ccccc3c3c4c(c5c6ccccc6n2c5c31)C(=O)NC4 (stereo not drawn) [K-252a, Nocardiopsis sp.]	2.54
NC(Cn1ccc(=O)[nH]c1=O)C(=O)O (stereo not drawn) [S(-)-Willardiine]	118
NCCN(CCN)N(O)N=O [1,1-bis(2-aminoethyl)-2-hydroxy-3-oxotriazane]	97.5
NCCCNCCSP(=O)(O)O [Amifostine]	104 ± 2.8

Structure (SMILES)	cell number
BrC1C(Br)C(Br)C(Br)C(Br)C1Br (stereo not drawn)	106
O=C1CCCN1CC#CCN1CCCC1 [Oxotremorine]	109
Cl.Clc1cc(I)cc(Cl)c1NC1=NCCN1 [p-Iodoclonidine hydrochloride]	101
CCCN1CCCC2Cc3nc(N)ncc3CC21.Cl.Cl (stereo not drawn) [Quinelorane dihydrochloride]	113
COC(=O)CC(O)(CCC(C)(C)O)C(=O)OC1C(OC)=CC23CCCN2CCc2cc4c(cc2C13)OCO4 (stereo not drawn) [Harringtonine]	29.9
CC(=O)C1CCC2C3CCC4CC(O)CCC4(C)C3C(=O)CC12C (stereo not drawn) [5alpha-Pregnan-3alpha-ol-11,20-dione]	108
COc1ccc2c(c1OC)C(=O)OC2C1c2cc3c(cc2CCN1C)OCO3 (single isomer, unassigned; (+)) [(+)-Hydrastine]	104
CC12CCC3C(CCC4=C(O)C(=O)CCC43C)C1CCC2=O (stereo not drawn) [4-Androsten-4-ol-3,17-dione]	96.7
COc1ccc2c(c[n+](C)c3c4cc5c(cc4ccc23)OCO5)c1OC.[Cl-] [Chelerythrine chloride]	0.93
CCN1CC2(C)CCC(OC)C34C5CC6CCC(O)(C5C(=O)O6)C(C(O)C23)C14 (stereo not drawn) [Heteratisine]	105
COC1=CC(=O)OC(CCc2ccc3c(c2)OCO3)C1 (stereo not drawn) [Dihydromethysticin]	105
Clc1ccc(C(c2ccc(Cl)cc2)n2cc[n+](CC(OCc3ccc(Cl)cc3Cl)c3ccc(Cl)cc3Cl)c2)cc1.[Cl-] (stereo not drawn) [Calmidazolium chloride]	0.84
CC(C)N(CCC(C(N)=O)(c1ccccc1)c1ccccn1)C(C)C (stereo not drawn) [Disopyramide]	106
CC1OC(=O)C2CC3CCCCC3C(C=CC3CCCC(C)N3C)C12 (stereo not drawn) [Himbacine]	107
COc1ccc2c(c[n+](C)c3c4cc5c(cc4ccc23)OCO5)c1OC.[Cl-] [Chelerythrine Chloride]	98.2
COc1ccc2c(c1O)-c1cccc3c1C(C2)N(C)CC3.Cl (stereo not drawn) [R(-)-Apocodeine hydrochloride]	89.9
NC(=NN=Cc1ccc(-c2cccc([N+](=O)[O-])c2)o1)N[N+](=O)[O-] [ERK Inhibitor III]	101
CCCCCC=CCC=CCC=CCC=CCCCC(=O)NCCO [Anandamide (20:4, n-6)]	94.1
